# Experimental data from PubChem BioAssay.
# Unmarked numbers belong to inactive results. The source made the active and inactive calls. Rule as the data show it, unless noted: active = inhibition above about 30%; inactive = the rest.
# Molecular target: Nuclear receptor coactivator 3 (Homo sapiens) (UniProt Q9Y6Q9)
# Test: SRC3 coactivator transcriptional activity inhibitors, confirmation, cell-based, luminescence, quadruplicate (AID 588792;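 active = mean inhibition over 43.08%, the solvent-only control mean plus 3 SD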;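 also: 0% = DMSO treated cells and 100% = gossypol at 36 µM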)
# Details: HEK293 GAL4-SRC3 luciferase reporter, at 3.6 µM, stronger effect = higher value
# Nuclear receptor coactivator 3 (Homo sapiens), sequence (Q9Y6Q9 whole entry, looked up): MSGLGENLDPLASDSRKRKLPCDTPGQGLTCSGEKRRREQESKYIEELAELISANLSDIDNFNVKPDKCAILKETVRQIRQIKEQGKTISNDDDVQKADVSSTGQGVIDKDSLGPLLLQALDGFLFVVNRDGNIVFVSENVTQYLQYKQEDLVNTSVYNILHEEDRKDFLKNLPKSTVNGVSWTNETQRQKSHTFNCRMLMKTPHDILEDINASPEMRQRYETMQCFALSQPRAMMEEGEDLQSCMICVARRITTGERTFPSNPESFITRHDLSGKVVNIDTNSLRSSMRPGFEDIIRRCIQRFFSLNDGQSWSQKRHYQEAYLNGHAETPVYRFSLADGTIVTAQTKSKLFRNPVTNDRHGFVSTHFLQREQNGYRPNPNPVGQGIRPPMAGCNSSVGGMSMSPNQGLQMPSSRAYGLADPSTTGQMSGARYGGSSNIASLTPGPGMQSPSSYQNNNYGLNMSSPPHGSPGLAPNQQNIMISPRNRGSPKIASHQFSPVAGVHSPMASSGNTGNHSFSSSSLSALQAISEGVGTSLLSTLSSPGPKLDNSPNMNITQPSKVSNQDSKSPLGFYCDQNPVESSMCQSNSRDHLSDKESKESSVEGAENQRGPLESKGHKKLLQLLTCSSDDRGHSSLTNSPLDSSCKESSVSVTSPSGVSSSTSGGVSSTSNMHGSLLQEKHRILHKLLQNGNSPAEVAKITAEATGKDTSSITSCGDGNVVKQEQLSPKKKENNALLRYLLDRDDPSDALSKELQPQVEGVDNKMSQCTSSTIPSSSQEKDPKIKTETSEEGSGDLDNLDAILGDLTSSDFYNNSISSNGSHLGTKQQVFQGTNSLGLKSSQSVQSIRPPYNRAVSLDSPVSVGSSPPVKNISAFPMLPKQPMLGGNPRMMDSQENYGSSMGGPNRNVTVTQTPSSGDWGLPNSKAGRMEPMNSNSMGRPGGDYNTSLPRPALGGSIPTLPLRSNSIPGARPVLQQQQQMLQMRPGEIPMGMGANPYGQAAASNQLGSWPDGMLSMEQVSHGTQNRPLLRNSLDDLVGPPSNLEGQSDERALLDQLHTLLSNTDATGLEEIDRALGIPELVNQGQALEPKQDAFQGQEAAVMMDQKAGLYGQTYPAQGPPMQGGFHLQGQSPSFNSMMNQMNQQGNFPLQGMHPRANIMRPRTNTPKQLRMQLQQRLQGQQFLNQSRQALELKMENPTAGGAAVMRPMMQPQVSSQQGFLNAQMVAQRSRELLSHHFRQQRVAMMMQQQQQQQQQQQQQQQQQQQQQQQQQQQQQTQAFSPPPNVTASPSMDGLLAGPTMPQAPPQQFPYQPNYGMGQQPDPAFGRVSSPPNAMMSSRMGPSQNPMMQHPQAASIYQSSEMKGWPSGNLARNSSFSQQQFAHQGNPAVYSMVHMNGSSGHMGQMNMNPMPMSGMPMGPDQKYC
row,Structure (SMILES),inhibition
1,O=C(CCl)Nc1cccc(-c2cnc3ccccc3n2)c1,33.5%
2,COc1ccc(S(=O)(=O)NCc2ccncc2)cc1NC(=O)c1ccc(Cl)cc1,14.2%
3,CC1=C/C(=N\OS(=O)(=O)c2ccccc2)C(C)=CC1=O,19.7%
4,CCOc1ccc(/C=C/C(O)=C2/C(=O)NC3(C)CC2c2ccccc2O3)cc1OC (stereo not given),25.5%
5,Cc1nc2c(-c3ccc(F)cc3)cnn2c(N)c1-c1ccc(F)cc1,12%
6,O=C(Oc1ccc(F)cc1C(=O)/C=C/c1cccs1)c1cccc([N+](=O)[O-])c1,-13.7%
7,CCc1nc2ccccc2c(=O)n1NCCc1ccccc1,-4.18%
8,NC(=S)N/N=C1\CCOc2ccc(Cl)cc21,34.6%
9,Cn1nnnc1Sc1ncnc2scc(-c3ccccc3)c12,-4.36%
10,c1cncc(CNc2ncnc3sc4c(c23)CCC4)c1,23.1%
11,CCCCC(=O)NC(c1ccco1)c1cc(Cl)c2cccnc2c1O (stereo not given),16.4%
12,COc1ccc(C(CC(=O)O)NC(=O)OC(C)(C)C)cc1 (stereo not given),4.59%
13,COc1ccc(/C=C(\C#N)C(=O)OCC(=O)N(C)C2CCS(=O)(=O)C2)cc1 (stereo not given),-1.8%
14,c1ccc(CN2CCN(c3ncnc4c3[nH]c3ccccc34)CC2)cc1,8.1%
15,COc1ccc(CCN2C(=O)c3cccc4c(C(=O)N5CCCCC5)ccc(c34)C2=O)cc1OC,-2.54%
16,CCOC(=O)c1c(C)[nH]c(C(=O)N/N=C\c2ccccc2O)c1C,11.6%
17,O=C(Nc1ccc(OC(F)(F)F)cc1)Nc1cccc([N+](=O)[O-])c1,-15.5%
18,CC(=O)c1c(O)cc2c3c1OC(C)(C)C1CCC(C)(CC31)O2 (stereo not given),46.2% (active)
19,CCOc1ccc(-c2cc(C)n3nc(C(N)=O)cc3n2)cc1,32.9%
20,COc1ccc(CCNC(=O)COC(=O)Cc2cccc3ccccc23)cc1,-2.4%

row,Structure (SMILES),inhibition
1,COc1ccc(OCCOCC(O)CN2CCOCC2)cc1 (stereo not given),-13.2%
2,CCCCCCSc1ccc([C@H]2N[C@@](CC(C)C)(C(=O)OC)[C@H]3C(=O)N(C)C(=O)[C@@H]23)cc1OC,4.49%
3,Nc1nc(CCl)nc(N(c2ccccc2)c2ccccc2)n1,18.4%
4,O=C(Nc1cccc(S(=O)(=O)N2CCCCC2)c1)c1ccc(S(=O)(=O)C(F)F)cc1,3.35%
5,CCSc1ccccc1C(=O)NCc1ccc2c(c1)OCO2,1.07%
6,Fc1ccccc1-c1csc(=Nc2cccnc2)n1CCCn1ccnc1,37.4%
7,Cc1ccc(S(=O)(=O)N(C)c2ccc(OCC(=O)OCc3c(C)noc3C)cc2)cc1,-4.68%
8,CC(C)(CC(=O)O)CC(=O)Nc1cc(C(F)(F)F)cc(C(F)(F)F)c1,6.02%
9,Cc1ccc(/C=C/C(O)=C2/C(=O)N(C)C3(C)CC2c2ccccc2O3)cc1 (stereo not given),20.3%
10,O=C(CC12CC3CC(CC(C3)C1)C2)Nc1nncs1,15.4%
11,COc1ccc(C(=O)NN(C)c2nc(C(F)(F)F)nc3ccccc23)cc1,51.1% (active)
12,Cc1c(P(=S)(c2ccccc2)c2ccccc2)[n+]2ccccc2n1CCc1ccccc1,25.9%
13,Cc1cc(C)c2nc(C(F)(F)F)c(C#N)c(N)c2c1,45.1% (active)
14,CCCN1C(=O)c2ccccc2NC1c1ccc(Cl)c(Cl)c1 (stereo not given),17.8%
15,Cc1nc(Nc2nc(CSc3nc4ccccc4[nH]3)cc(=O)[nH]2)nc2ccccc12,-5.42%
16,CC(C)(C)CNC(=O)[C@]1(C)CCC[C@@]2(C)C3CC[C@@]4(C)C[C@]3(CCC21)CC4=O (stereo not given in full),9.18%
17,Cc1cc(SCC(=O)N/N=C/c2ccc(O)cc2O)c(C)cc1Br,20.6%
18,CC(C)(C)c1csc(Sc2ccc([N+](=O)[O-])cn2)n1,13.1%
19,CN1CCN(S(=O)(=O)c2ccc(Sc3nnnn3-c3ccccc3)c([N+](=O)[O-])c2)CC1,24.5%
20,COc1ccc(C(CNC(=O)C(C)(C)Oc2ccc(Cl)cc2)N2CCCCC2)cc1 (stereo not given),11.2%

# Tested on: transactivating tegument protein VP16 (Human herpesvirus 1), Gal4-VP16 luciferase reporter
# Test: VP16 transactivation inhibitors, counter-screen for SRC3 inhibitor project, cell-based, luminescence, high throughput (AID 588794)
# Details: mammalian cells, VP16-driven luciferase reporter luminescence; at 3.6 µM; stronger effect = higher value
row,Structure (SMILES),inhibition
1,O=C(CCl)Nc1cccc(-c2cnc3ccccc3n2)c1,13.8%
2,COc1ccc(S(=O)(=O)NCc2ccncc2)cc1NC(=O)c1ccc(Cl)cc1,4.55%
3,CC1=C/C(=N\OS(=O)(=O)c2ccccc2)C(C)=CC1=O,9.07%
4,CCOc1ccc(/C=C/C(O)=C2/C(=O)NC3(C)CC2c2ccccc2O3)cc1OC (stereo not given),39% (active)
5,Cc1nc2c(-c3ccc(F)cc3)cnn2c(N)c1-c1ccc(F)cc1,9.51%
6,O=C(Oc1ccc(F)cc1C(=O)/C=C/c1cccs1)c1cccc([N+](=O)[O-])c1,-23.3%
7,CCc1nc2ccccc2c(=O)n1NCCc1ccccc1,2.67%
8,NC(=S)N/N=C1\CCOc2ccc(Cl)cc21,9.88%
9,Cn1nnnc1Sc1ncnc2scc(-c3ccccc3)c12,2.99%
10,c1cncc(CNc2ncnc3sc4c(c23)CCC4)c1,9.1%
11,CCCCC(=O)NC(c1ccco1)c1cc(Cl)c2cccnc2c1O (stereo not given),10.6%
12,COc1ccc(C(CC(=O)O)NC(=O)OC(C)(C)C)cc1 (stereo not given),3.31%
13,COc1ccc(/C=C(\C#N)C(=O)OCC(=O)N(C)C2CCS(=O)(=O)C2)cc1 (stereo not given),-11%
14,c1ccc(CN2CCN(c3ncnc4c3[nH]c3ccccc34)CC2)cc1,29.9% (active)
15,COc1ccc(CCN2C(=O)c3cccc4c(C(=O)N5CCCCC5)ccc(c34)C2=O)cc1OC,3.93%
16,CCOC(=O)c1c(C)[nH]c(C(=O)N/N=C\c2ccccc2O)c1C,12.8%
17,O=C(Nc1ccc(OC(F)(F)F)cc1)Nc1cccc([N+](=O)[O-])c1,1.65%
18,CC(=O)c1c(O)cc2c3c1OC(C)(C)C1CCC(C)(CC31)O2 (stereo not given),30.9% (active)
19,CCOc1ccc(-c2cc(C)n3nc(C(N)=O)cc3n2)cc1,23.3%
20,COc1ccc(CCNC(=O)COC(=O)Cc2cccc3ccccc23)cc1,-9.98%

row,Structure (SMILES),inhibition
1,COc1ccc(OCCOCC(O)CN2CCOCC2)cc1 (stereo not given),-8.92%
2,CCCCCCSc1ccc([C@H]2N[C@@](CC(C)C)(C(=O)OC)[C@H]3C(=O)N(C)C(=O)[C@@H]23)cc1OC,-10.5%
3,Nc1nc(CCl)nc(N(c2ccccc2)c2ccccc2)n1,15.9%
4,O=C(Nc1cccc(S(=O)(=O)N2CCCCC2)c1)c1ccc(S(=O)(=O)C(F)F)cc1,14.9%
5,CCSc1ccccc1C(=O)NCc1ccc2c(c1)OCO2,-10.1%
6,Fc1ccccc1-c1csc(=Nc2cccnc2)n1CCCn1ccnc1,25.1%
7,Cc1ccc(S(=O)(=O)N(C)c2ccc(OCC(=O)OCc3c(C)noc3C)cc2)cc1,-6.86%
8,CC(C)(CC(=O)O)CC(=O)Nc1cc(C(F)(F)F)cc(C(F)(F)F)c1,-7.34%
9,Cc1ccc(/C=C/C(O)=C2/C(=O)N(C)C3(C)CC2c2ccccc2O3)cc1 (stereo not given),30.3% (active)
10,O=C(CC12CC3CC(CC(C3)C1)C2)Nc1nncs1,19.6%
11,COc1ccc(C(=O)NN(C)c2nc(C(F)(F)F)nc3ccccc23)cc1,35.3% (active)
12,Cc1c(P(=S)(c2ccccc2)c2ccccc2)[n+]2ccccc2n1CCc1ccccc1,22%
13,Cc1cc(C)c2nc(C(F)(F)F)c(C#N)c(N)c2c1,31.6% (active)
14,CCCN1C(=O)c2ccccc2NC1c1ccc(Cl)c(Cl)c1 (stereo not given),22.1%
15,Cc1nc(Nc2nc(CSc3nc4ccccc4[nH]3)cc(=O)[nH]2)nc2ccccc12,3.35%
16,CC(C)(C)CNC(=O)[C@]1(C)CCC[C@@]2(C)C3CC[C@@]4(C)C[C@]3(CCC21)CC4=O (stereo not given in full),17.9%
17,Cc1cc(SCC(=O)N/N=C/c2ccc(O)cc2O)c(C)cc1Br,23.2%
18,CC(C)(C)c1csc(Sc2ccc([N+](=O)[O-])cn2)n1,-8.39%
19,CN1CCN(S(=O)(=O)c2ccc(Sc3nnnn3-c3ccccc3)c([N+](=O)[O-])c2)CC1,2.52%
20,COc1ccc(C(CNC(=O)C(C)(C)Oc2ccc(Cl)cc2)N2CCCCC2)cc1 (stereo not given),2.63%
